Results filed as inconclusive are left out. Activity calls are given as the source filed them. Unless noted, calls come from the whole dose curve; as a rule, active = well fitted curve in the direction sought with a large enough effect in the repeat runs; inconclusive = weak or mixed curves; inactive = no such curve, though single readings can be large; an effect the other way counts as inactive or inconclusive.
Legend:
[1] = qHTS assay to identify small molecule agonists of the estrogen receptor alpha (ER-alpha) signaling pathway in the presence of an antagonist - cell viability counter screen (AID 1259386);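 note: series mostly up to about 92 µM; cells exposed to compounds for 22 h at 37 °C before the viability read; nearly all actives have a fitted effect of over 30% in size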
Summary of the method: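 Fluorescent CellTiter-Fluor viability signal from VM7Luc4E2 cells, with the reagent added during the final hour of a 22hr compound exposure at 37C in the presence of 10.0nM ICI-182,780.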

[2] = molecular target: Progesterone receptor (Homo sapiens) (UniProt P06401); test: qHTS assay to identify small molecule agonists of the progesterone receptor (PR) signaling pathway (AID 1346784; calls by dose curve; note: nearly all actives have a fitted effect of over 30% in size)
Sequence of Progesterone receptor (Homo sapiens) (P06401 whole entry, looked up): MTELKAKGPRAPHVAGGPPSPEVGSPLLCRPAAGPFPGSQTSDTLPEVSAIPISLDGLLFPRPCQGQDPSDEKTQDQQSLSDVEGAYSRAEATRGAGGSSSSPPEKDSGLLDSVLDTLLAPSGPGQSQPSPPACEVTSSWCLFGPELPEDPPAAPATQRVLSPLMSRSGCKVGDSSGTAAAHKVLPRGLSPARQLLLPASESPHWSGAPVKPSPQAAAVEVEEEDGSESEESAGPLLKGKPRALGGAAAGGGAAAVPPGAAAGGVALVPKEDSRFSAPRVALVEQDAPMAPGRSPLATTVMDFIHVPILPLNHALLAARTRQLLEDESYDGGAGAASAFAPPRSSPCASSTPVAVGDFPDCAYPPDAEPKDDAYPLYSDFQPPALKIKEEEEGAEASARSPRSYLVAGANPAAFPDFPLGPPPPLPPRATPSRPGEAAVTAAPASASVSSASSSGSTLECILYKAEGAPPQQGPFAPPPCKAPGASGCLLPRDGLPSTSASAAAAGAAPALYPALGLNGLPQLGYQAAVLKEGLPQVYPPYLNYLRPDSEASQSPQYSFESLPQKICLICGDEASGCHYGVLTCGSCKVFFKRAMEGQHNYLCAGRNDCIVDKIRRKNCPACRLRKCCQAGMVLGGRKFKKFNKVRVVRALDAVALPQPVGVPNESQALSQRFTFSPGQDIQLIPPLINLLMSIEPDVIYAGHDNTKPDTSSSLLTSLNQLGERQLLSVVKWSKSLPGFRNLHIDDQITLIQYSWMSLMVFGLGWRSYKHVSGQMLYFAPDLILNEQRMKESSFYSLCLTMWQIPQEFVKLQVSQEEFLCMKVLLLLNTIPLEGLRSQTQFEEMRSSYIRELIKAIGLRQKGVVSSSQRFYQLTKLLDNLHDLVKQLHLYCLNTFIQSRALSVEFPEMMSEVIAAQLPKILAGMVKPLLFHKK
Summary of the method: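 PR-UAS-bla HEK 293T cells carrying a UAS-driven beta-lactamase reporter were seeded in medium with 2% charcoal-stripped FBS, preincubated 6 hr at 37C, then exposed to compounds in DMSO for 16 hr; agonism was read by LiveBLAzer B/G FRET fluorescence.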

[3] = molecular target: Progesterone receptor (Homo sapiens) (UniProt P06401); test: qHTS assay to identify small molecule antagonists of the progesterone receptor (PR) signaling pathway (AID 1346795; active = well fitted inhibition curve with a large enough effect in the signal ratio in the repeat runs, not every such curve was filed as active; the % refers to the signal ratio)
Summary of the method: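 PR-UAS-bla HEK293T cells carrying a UAS-driven beta-lactamase reporter were plated in medium with 2% charcoal-stripped FBS and rested 6 hr at 37C. Compounds were added with 1 nM R5020 (final) for 16 hr, then FRET substrate loaded 2 hr at room temperature.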

[4] = qHTS assay to identify small molecule antagonists of the progesterone receptor (PR) signaling pathway - cell viability counter screen (AID 1346798); note: series mostly up to about 92 µM; nearly all actives have a fitted effect of over 50% in size
Summary of the method: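 PR-UAS-bla HEK293T cells in medium with 2% charcoal-stripped FBS were treated with compounds plus R5020 for 16 hr at 37C. Cell viability was then read by CellTiter-Glo luminescence after 30 min at room temperature in the same wells.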

[5] = qHTS assay to identify small molecule agonists of the progesterone receptor (PR) signaling pathway - cell viability counter screen (AID 1346799; calls by dose curve; note: nearly all actives have a fitted effect of over 45% in size)
Summary of the method: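 PR-UAS-bla HEK293T cells, 3,000 per well in medium with 2% charcoal-stripped FBS, were preincubated 6 hr at 37C, then exposed to compounds for 16 hr; viability was read as CellTiter-Glo luminescence after 30 min at room temperature.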

[6] = qHTS assay to identify small molecule antagonists of the TGF-beta/Smad signaling pathway - cell viability counter screen (AID 1346824); note: nearly all actives have a fitted effect of over 50% in size
Summary of the method: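 SBE-bla HEK 293T cells, incubated overnight, then compound plus 0.25 ng/mL TGF-beta1 (stock added) for 5 hr at 37 C. Viability was read in the same wells by CellTiter-Glo luminescence after 30 min at room temperature.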

[7] = qHTS assay to identify small molecule agonists of the TGF-beta/Smad signaling pathway - cell viability counter screen (AID 1346829); note: top concentration of the series differs between compounds; nearly all actives have a fitted effect of over 45% in size
Summary of the method: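 HEK 293T SBE-bla line, 5 hr compound exposure at 37 C, multiplexed CellTiter-Glo viability read by luminescence.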

[8] = qHTS assay to identify small molecule agonists of the TGF-beta/Smad signaling pathway (AID 1346859; active = well fitted activation curve with a large enough effect in the signal ratio in the repeat runs, not every such curve was filed as active; the % refers to the signal ratio; note: series mostly up to about 77 µM)
Summary of the method: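 HEK 293T cells stably carrying a beta-lactamase reporter driven by the Smad binding element were seeded overnight, exposed to DMSO-dissolved compounds for 5 hr at 37 C, 5% CO2, then loaded with FRET substrate for 2 hr at room temperature.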

[9] = molecular target: Thyrotropin-releasing hormone receptor (Homo sapiens) (UniProt P34981); test: qHTS assay to identify small molecule antagonists of the thyrotropin-releasing hormone receptor (TRHR) signaling pathway (AID 1346877; active = well fitted inhibition curve with a large enough effect in the repeat runs, not every such curve was filed as active; note: series mostly up to about 51 µM)
Sequence of Thyrotropin-releasing hormone receptor (Homo sapiens) (P34981 whole entry, looked up): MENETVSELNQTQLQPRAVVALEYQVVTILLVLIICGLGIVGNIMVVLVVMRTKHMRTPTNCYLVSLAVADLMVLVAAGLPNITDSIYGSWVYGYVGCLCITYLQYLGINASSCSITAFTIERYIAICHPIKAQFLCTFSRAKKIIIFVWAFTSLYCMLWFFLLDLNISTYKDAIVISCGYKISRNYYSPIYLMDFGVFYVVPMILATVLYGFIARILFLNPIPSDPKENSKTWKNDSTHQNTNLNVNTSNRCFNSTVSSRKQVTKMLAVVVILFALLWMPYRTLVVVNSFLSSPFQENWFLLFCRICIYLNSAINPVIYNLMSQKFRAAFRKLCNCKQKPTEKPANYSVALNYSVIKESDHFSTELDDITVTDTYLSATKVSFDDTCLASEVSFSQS
Summary of the method: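 In this cell-based calcium flux format, HEK293 cells expressing TRHR received test compound for 5 min before the agonist TRH (1 nM final). Dye loading lasted 2 h at 37 °C.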

[10] = molecular target: Thyrotropin-releasing hormone receptor (Homo sapiens) (UniProt P34981); test: qHTS assay to identify small molecule agonists of the thyrotropin-releasing hormone receptor (TRHR) signaling pathway (AID 1346891; calls by dose curve; note: series mostly up to about 58 µM)
Summary of the method: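 TRHR-expressing HEK293 cells were plated 18 h at 37 °C/5% CO2, loaded with calcium dye 2 h at 37 °C, then given compound in DMSO; fluorescence was read kinetically for 3 min at 1 s intervals.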

[11] = Human pregnane X receptor (PXR) small molecule agonists, qHTS cell viability counter screen (AID 1346977); note: nearly all actives have a fitted effect of over 50% in size
Summary of the method: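 PXR-Luc HepG2 cells in medium with 5% charcoal-stripped FBS were pre-incubated 5hr, then exposed to compounds for 24hr at 37C. Viability was read in the same wells by CellTiter-Fluor fluorescence, reagent added after 23hr with a 1hr incubation.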

[12] = Caspase-3/7 induction in HepG2 cells by small molecules, qHTS assay (AID 1346978); note: nearly all actives have a fitted effect of over 15% in size
Summary of the method: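 Wild-type HepG2 cells, 2,000/well, settled 5 hr at 37 C and 5% CO2, then compound-treated for 17 hr; caspase-3/7 activity read by luminescent Caspase-Glo 3/7 after 30 min at room temperature.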

[13] = Caspase-3/7 induction in CHO-K1 cells by small molecules, qHTS cell viability counter screen (AID 1346979); note: nearly all actives have a fitted effect of over 35% in size
Summary of the method: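 Wild-type CHO-K1 cells were seeded at 1,500 per well, rested 5hr at 37 C, then exposed to compounds in DMSO. After 16hr, CellTiter-Fluor reagent was added and fluorescence read 1hr later as the viability measure.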

[14] = Caspase-3/7 induction in CHO-K1 cells by small molecules, qHTS assay (AID 1346980); note: nearly all actives have a fitted effect of over 15% in size
Summary of the method: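 Wild-type CHO-K1 cells exposed to compounds for 17hr at 37 C, 5% CO2. Caspase-3/7 activity then measured by Caspase-Glo 3/7 luminescence after 30min at room temperature.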

[15] = Caspase-3/7 induction in HepG2 cells by small molecules, qHTS cell viability counter screen (AID 1346981); note: series mostly up to about 92 µM; nearly all actives have a fitted effect of over 30% in size
Summary of the method: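 Counter screen for cytotoxicity: HepG2 exposed 16 hr to compounds, then CellTiter-Fluor viability signal (fluorescence, 1 hr reagent incubation).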

[16] = molecular target: Nuclear receptor subfamily 1 group I member 2 (Homo sapiens) (UniProt O75469); test: Human pregnane X receptor (PXR) small molecule agonists, qHTS assay (AID 1346982); note: nearly all actives have a fitted effect of over 35% in size
Sequence of Nuclear receptor subfamily 1 group I member 2 (Homo sapiens) (O75469 whole entry, looked up): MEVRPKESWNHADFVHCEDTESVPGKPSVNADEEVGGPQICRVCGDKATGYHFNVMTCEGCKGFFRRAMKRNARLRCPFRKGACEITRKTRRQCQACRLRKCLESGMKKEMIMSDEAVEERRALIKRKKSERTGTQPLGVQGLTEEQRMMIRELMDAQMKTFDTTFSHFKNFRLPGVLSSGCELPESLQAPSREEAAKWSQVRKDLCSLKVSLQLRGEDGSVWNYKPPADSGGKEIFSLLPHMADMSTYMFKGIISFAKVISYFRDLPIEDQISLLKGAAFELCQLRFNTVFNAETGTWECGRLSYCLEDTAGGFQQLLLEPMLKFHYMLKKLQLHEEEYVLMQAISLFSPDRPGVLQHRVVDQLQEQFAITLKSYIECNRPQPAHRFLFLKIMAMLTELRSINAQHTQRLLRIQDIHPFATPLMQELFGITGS
Summary of the method: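 Luminescence (ONE-Glo, 30 min RT) after 24 hr compound exposure of PXR-Luc HepG2 cells; cells rested 5 hr post-plating in 5% charcoal-stripped FBS medium.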

[17] = molecular target: Acetylcholinesterase (Homo sapiens) (UniProt P22303); test: Acetylcholinesterase (AChE) small molecule antagonists: colormetric cell-based qHTS assay (AID 1347395; calls by dose curve; note: nearly all actives have a fitted effect of over 30% in size)
Sequence of Acetylcholinesterase (Homo sapiens) (P22303 whole entry, looked up): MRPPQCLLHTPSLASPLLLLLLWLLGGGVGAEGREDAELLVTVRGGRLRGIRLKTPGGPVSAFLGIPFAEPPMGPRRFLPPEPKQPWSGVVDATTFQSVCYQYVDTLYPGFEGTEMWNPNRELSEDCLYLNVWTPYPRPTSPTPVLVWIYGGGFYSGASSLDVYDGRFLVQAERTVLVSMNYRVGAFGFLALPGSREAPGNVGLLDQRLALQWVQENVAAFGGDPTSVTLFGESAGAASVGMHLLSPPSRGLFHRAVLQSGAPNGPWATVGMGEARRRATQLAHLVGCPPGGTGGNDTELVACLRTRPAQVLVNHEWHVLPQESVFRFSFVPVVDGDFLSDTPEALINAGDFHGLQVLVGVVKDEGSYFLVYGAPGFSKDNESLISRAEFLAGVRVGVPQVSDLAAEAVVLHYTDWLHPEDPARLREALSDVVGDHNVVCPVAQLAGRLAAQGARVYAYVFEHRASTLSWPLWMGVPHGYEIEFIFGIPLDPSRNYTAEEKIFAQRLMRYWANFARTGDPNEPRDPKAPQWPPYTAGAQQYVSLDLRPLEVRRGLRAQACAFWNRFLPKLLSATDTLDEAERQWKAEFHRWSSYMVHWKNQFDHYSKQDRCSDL
Summary of the method: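 SH-SY5Y cells, plated overnight at 37 C, were exposed to compounds for 30 min at 37 C and 5% CO2. Acetylthiocholine plus DTNB was then added, and thiocholine from endogenous AChE was quantified colorimetrically after 90 min at 37 C.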

[18] = molecular target: Nuclear receptor subfamily 1 group I member 2 (Rattus norvegicus) (UniProt Q9R1A7); test: Rat pregnane X receptor (rPXR) activation by small molecules, qHTS assay (AID 1346983); settings: rPXR luciferase reporter cells, One-Glo luminescence, 24 h; hits give high values; note: nearly all actives have a fitted effect of over 20% in size
Sequence of Nuclear receptor subfamily 1 group I member 2 (Rattus norvegicus) (Q9R1A7 whole entry, looked up): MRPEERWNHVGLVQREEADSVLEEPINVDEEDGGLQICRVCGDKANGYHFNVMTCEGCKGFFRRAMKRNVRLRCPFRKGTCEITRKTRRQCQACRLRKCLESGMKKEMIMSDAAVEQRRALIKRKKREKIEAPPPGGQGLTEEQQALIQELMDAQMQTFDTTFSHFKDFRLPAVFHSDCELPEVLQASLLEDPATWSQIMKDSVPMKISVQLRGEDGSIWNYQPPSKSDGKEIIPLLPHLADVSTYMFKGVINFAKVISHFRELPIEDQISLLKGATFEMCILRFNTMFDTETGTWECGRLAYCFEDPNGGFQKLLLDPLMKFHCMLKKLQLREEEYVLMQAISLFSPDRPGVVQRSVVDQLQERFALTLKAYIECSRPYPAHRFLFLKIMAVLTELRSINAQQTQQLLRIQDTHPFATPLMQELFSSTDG
Summary of the method: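 Cell-based rPXR activation assay: rPXR cells, 2,000 per well, rested 5hr at 37 C, then exposed to compounds in DMSO for 24 hr at 37 C. Luciferase activity read by One-Glo luminescence after 30 min at room temperature.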

[19] = molecular target: Nuclear receptor subfamily 1 group I member 2 (Homo sapiens) (UniProt O75469); test: CYP3A4 induction through human pregnane X receptor (PXR) by small molecules, qHTS assay (AID 1346984); note: nearly all actives have a fitted effect of over 40% in size
Summary of the method: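 DPX-2 reporter cells; 24h cpd, 37C; Luciferin-IPA 3uM final x3h; One-Glo 30 min RT; lumi read.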

[20] = molecular target: Nuclear receptor subfamily 1 group I member 2 (Homo sapiens) (UniProt O75469); test: Human pregnane X receptor (PXR) activation by small molecules, qHTS assay (AID 1346985); note: nearly all actives have a fitted effect of over 40% in size
Summary of the method: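 DPX-2 cells (HepG2 co-transfected with a PXR response element and a CYP3A4-promoter luciferase construct) were seeded at 2,000 per well, rested 5 hr at 37C, then exposed to DMSO-dissolved compounds for 24 hr. Activation was read as luciferase luminescence.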
% is set by controls: 0 for no effect and ±100 for the full control effect.

O=[N+]([O-])c1cccc(CCl)c1
inactive: Potency [1] | Potency [2] | Potency [3] | Potency [4] | Potency [5] | outcome [6] | Potency [7] | outcome [8] | Potency [9] | outcome [10] | Potency [11] | outcome [12] | Potency [13] | outcome [14] | Potency [15]

CCN(CCO)CCn1c(Cc2ccccc2)nc2c1c(=O)n(C)c(=O)n2C
inactive: Potency [1] | Potency [2] | Potency [3] | Potency [4] | Potency [5] | outcome [6] | Potency [7] | outcome [8] | Potency [9] | outcome [10] | Potency [11] | outcome [12] | Potency [13] | outcome [14] | Potency [16] | Potency [17]

O=C(O)c1c(Cl)ccc2cc(Cl)cnc12
inactive: Potency [1] | Potency [2] | Potency [3] | Potency [4] | Potency [5] | outcome [6] | Potency [7] | outcome [8] | Potency [9] | outcome [10] | Potency [11] | outcome [12] | Potency [13] | outcome [14] | Potency [15] | Potency [16] | Potency [17]

CN(CCO)CCO
inactive: Potency [1] | Potency [2] | Potency [3] | Potency [4] | Potency [5] | outcome [6] | Potency [7] | outcome [8] | Potency [9] | outcome [10] | Potency [11] | outcome [12] | Potency [15] | Potency [17]

OP(O)c1ccccc1
inactive: Potency [1] | Potency [2] | Potency [3] | Potency [4] | Potency [5] | outcome [6] | Potency [7] | outcome [8] | Potency [9] | outcome [10] | Potency [11] | outcome [12] | outcome [14] | Potency [15] | Potency [16] | Potency [17]

S=C=S
inactive: Potency [1] | Potency [2] | Potency [3] | Potency [4] | Potency [5] | outcome [6] | Potency [7] | outcome [8] | Potency [9] | outcome [10] | Potency [11] | outcome [12] | Potency [13] | outcome [14] | Potency [15] | Potency [16] | max activation [18] 3.06% | Potency [19] | Potency [20] | Potency [17]

CC(Cc1ccccc1)NCCCCl (configuration not stated)
inactive: Potency [1] | Potency [2] | Potency [3] | Potency [4] | Potency [5] | outcome [6] | Potency [7] | outcome [8] | Potency [9] | outcome [10] | Potency [11] | outcome [12] | Potency [13] | outcome [14] | Potency [15] | Potency [16] | Potency [17]

CCCCCCC1CCOC1=O (configuration not stated)
inactive: Potency [1] | Potency [2] | Potency [3] | Potency [4] | Potency [5] | outcome [6] | Potency [7] | outcome [8] | Potency [9] | outcome [10] | Potency [11] | outcome [12] | Potency [13] | outcome [14] | Potency [15] | Potency [16] | Potency [17]

Reference: PubChem BioAssay (Tox21)
